Results taken from PubChem BioAssay (NCI).
This is part of a sample that, as a whole, favours compounds with a hit. Of some 83,000 tested, about 20% had one in any assay.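 Single-concentration screen, 48 h exposure, 96-well plates. Endpoint: percent growth. Below 10 = active.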 Unmarked numbers belong to inactive results. Activity calls are given as the source filed them.

How the values were obtained:
Assay in all cases: NCI-60 one-dose screen, 48 h (100 = growth as untreated, 0 = no growth, -100 = all killed)
Settings in all cases: 10 µM unless noted
[1] = tested on: T-47D breast
[2] = tested on: BT-549 breast
[3] = tested on: MDA-MB-435 melanoma
[4] = tested on: SW-620 colon
[5] = tested on: MCF7 breast
[6] = tested on: HCT-116 colon
[7] = tested on: HCC-2998 colon
[8] = tested on: KM12 colon

SMILES	growth [1]	growth [2]	growth [3]	growth [4]	growth [5]	growth [6]	growth [7]	growth [8]
O=C(/C=C1\C(=O)N(Cc2ccc([N+](=O)[O-])cc2)c2ccccc21)c1ccc(OCCN2CCCC2)cc1	56.3%	81.5%	48.2%	18.7%	22.3%	12.2%	101%	90.1%
COc1nc(OC)nc(-c2cc(C(=O)c3ccc(Br)cc3)n3cc(C)cc(C)c23)n1	37.9%	42.7%	94.9%	89.7%	70.5%	36.5%	86.2%	94.2%
O=C(Nn1cnc2ccccc21)N1CCCC1	106%	96.5%	104%	109%	108%	85.1%	83.7%	116%
COc1cccc2c1nc1cccc(OC)c1[n+]2[O-]	32%	32.9%	98.4%	50%	32.8%	39.3%	-47.5% (active)	54.9%
C[n+]1c2ccccc2c(Nc2ccc(NS(=O)(=O)CCCCN=C(N)N)cc2)c2ccc(N)cc21	21.9%	88.7%	87.8%	59.1%	19.7%	37.3%	40.6%	42.3%
CCN(CCO)CCNc1ccc(C)c2sc3cc(OC)ccc3c(=O)c12	90.1%	88.7%	86.2%	38.4%	52.6%	20.5%	64.5%	69.2%
Cc1ccc2c(c1)C(=O)CCS2	106%	101%	104%	97.1%	93.3%	103%	99.6%	108%
CCCCCCCCCCCCCCCCNC(=O)Nc1ccc(C)c(NC(=O)NCCCCCCCCCCCCCCCC)c1	104%	104%	105%	107%	101%	117%	110%	113%
BrCCCOc1ccc(Oc2ccc(OCCCBr)cc2)cc1	113%	91%	107%	108%	97.9%	102%	119%	113%
CC(=O)NCCN	97.5%	102%	107%	107%	104%	102%	97.4%	113%
O=C(/C=C/c1ccc(Br)cc1)c1ccccc1	74.8%	95.8%	87.6%	65.6%	8.28% (active)	61.6%	99.4%	39.6%
O=C(N/N=C/c1coc2ccccc2c1=O)c1cc2oc(-c3ccccc3)cc2[nH]1	84.7%	77.2%	100%	102%	97.2%	96.5%	98.8%	101%
CC(=O)Nc1ccc(S(=O)(=O)Cl)cc1	101%	114%	115%	115%	96%	111%	108%	107%
C=CCN(C)C	117%	101%	97.1%	105%	101%	105%	110%	108%
COc1ccc2oc(=O)cc(CN3C(=O)S/C(=C\c4ccc(Cl)cc4)C3=O)c2c1	86.6%	91.5%	105%	108%	86.9%	84.8%	104%	96.1%
N=C(c1ccccc1)N(Cc1ccccc1)Cc1ccccc1	94.8%	93.2%	77.6%	89.4%	87.5%	57.3%	106%	101%
CC(=O)Nc1ccc(CC#N)cc1Br	94.4%	109%	104%	99.3%	96.7%	96.8%	96.7%	107%
COc1ccc(-c2nc(SCC(C)C)nc(Nc3ccccc3)c2C#N)cc1	51.3%	101%	92.8%	67.8%	75.7%	38.5%	99.3%	97.9%
CC(C)(CNC1CCCCC1)OC(=O)c1ccccc1	104%	99.7%	107%	110%	107%	103%	111%	102%
O=C(CCl)c1ccc2c(c1)CCCC2	87.9%	83.5%	111%	82.6%	86.5%	84.2%	111%	107%
CCCCN(CCC)CCCCCCCCCCN1CCCc2ccccc21	102%	89.6%	85.2%	43.9%	76.2%	58.3%	98.3%	45.2%
CCCCCCCCc1ccc(OCCOCC[N+](C)(C)CC)cc1 (tested in a mixture with another compound)	23.5%	45.3%	15.3%	46.4%	20.3%	54.2%	34.6%	18%
Cc1c(Cc2ccccc2)c(=O)oc2c(C)c(OCC(=O)n3nc(C#N)cc3N)ccc12	81.9%	90.3%	102%	101%	89.7%	95.3%	104%	98.7%

SMILES	growth [1]	growth [2]	growth [3]	growth [4]	growth [5]	growth [6]	growth [7]	growth [8]
COc1cc(OC)cc(-c2ccc(-c3ccc(C(=N)N)cc3)s2)c1	-53.6% (active)	-72.4% (active)	-97.5% (active)	-73.7% (active)	-75.2% (active)	-93.3% (active)	-76.5% (active)	-84.9% (active)
CCOC1=C(Cl)C(=O)C(OCC)=C(Cl)C1=O	93.5%	114%	100%	110%	99.5%	113%	91.2%	98.3%
COc1ccc(C2C3(C#N)C(N)=NC(=C(C#N)C#N)C23C#N)cc1OC (stereo unspecified)	110%	93.3%	107%	106%	108%	112%	122%	118%
Cc1ccnc2c(NC(C)CCCN)cc(O)c(O)c12 (stereo unspecified)	106%	92.1%	103%	100%	31.5%	99.7%	91.6%	109%
[2H]c1nc(=Nc2cc(NC(=O)C=C)c(N(C)CCN(C)C)cc2OC)[nH]c(-c2cn(C([2H])([2H])[2H])c3ccccc23)c1[2H]	33%	62.9%	22.2%	21.1%	23.4%	13.7%	51%	65.3%
CCCCCCCCCCC(C[N+](C)(C)C/C=C/c1ccccc1)C(O)c1ccccc1 (stereo unspecified)	10.3%	-6.83% (active)	-66% (active)	2.5% (active)	-66.9% (active)	-87.7% (active)	7.77% (active)	-97.5% (active)
O=S(=O)(O)c1ccc2c(c1)Sc1cc(S(=O)(=O)O)ccc1O2	110%	127%	92.6%	104%	106%	106%	102%	108%
O=C(C(=O)N1CCOCC1)c1ccc(O[C@H]2O[C@H](CO)[C@@H](O)[C@H](O)[C@@H]2O)cc1	107%	99.3%	108%	107%	100%	96.6%	79%	110%
CC[C@H](Nc1ncnc2nc[nH]c12)c1nc2cccc(NCc3ccc(C(=O)NO)nc3)c2c(=O)n1-c1ccccc1	6.8% (active)	13.3%	25.4%	47.2%	13.3%	9.03% (active)	67.6%	60.9%
COc1ccc(/C=C(/C(=O)N2CCN(c3ccc(C)cc3)CC2)c2cc(OC)c(OC)c(OC)c2)cc1N	97.2%	16.6%	-43.8% (active)	27.1%	12%	3.55% (active)	31.8%	3.83% (active)
Brc1c(-c2ccncc2)nc2n1CCS2	100%	105%	94%	105%	110%	85%	116%	116%
COc1ccc(/C=N/c2cc(C(C)(C)C)nn2-c2ccccc2)cc1	85.8%	128%	95.5%	101%	88.8%	92.8%	132%	104%
COc1ccc(C2=C/C(=C\c3ccc(Cl)cc3)C(=O)NN2C(=S)NN)cc1	76.6%	101%	109%	99.4%	75.3%	94.9%	109%	100%
O=C(NC1CCN(Cc2ccccc2)CC1)c1cc(-c2cccnc2)nc2ccc(Cl)cc12	45%	75.5%	75%	27%	70.9%	57.6%	64.9%	39.2%
CC(=O)C(CO)C(=O)Nc1ccccc1 (stereo unspecified)	94.5%	106%	106%	109%	91.5%	106%	99.3%	104%
O=P(OCCCl)(OCCCl)C(O)c1ccccc1Cl (stereo unspecified)	98.2%	107%	102%	111%	99%	107%	106%	104%
CC(=O)Oc1cc2ccccc2cc1C(C)C	101%	112%	102%	99.7%	98%	97.1%	99.2%	118%
CNc1ccc(Nc2ccc(S(=O)(=O)O)cc2)c2c1C(=O)c1ccccc1C2=O	110%	99.5%	95%	112%	97%	109%	112%	108%
O=C(CCCC(=O)Nc1ccc(Cn2nnc3cc(Cl)c(Cl)cc32)cc1)Nc1ccc(CN2N=NC3C=C(Cl)C(Cl)=CC32)cc1 (stereo unspecified)	49%	71.5%	87.8%	85.8%	66.6%	75.1%	90.2%	79.9%
C=CCSc1nnc(COc2ccc3c(C)c(Cc4ccccc4)c(=O)oc3c2C)o1	96%	100%	103%	99.2%	95.7%	95.6%	104%	101%
CCCCCSc1ccc2nc(NC(=O)OCCC)sc2c1	38.1%	34.2%	-40.5% (active)	22.9%	14.3%	25.3%	74%	24.9%
CC(C)CSc1nc(-c2ccc(F)cc2)c(C#N)c(N2CCCCC2)n1	91.2%	88.9%	98.6%	97.8%	83%	89.5%	104%	86.1%
Oc1ccccc1/C=N/N=C\c1ccccc1Cl	67.1%	86.2%	107%	94.6%	54.1%	100%	100%	88.4%

SMILES	growth [1]	growth [2]	growth [3]	growth [4]	growth [5]	growth [6]	growth [7]	growth [8]
COc1ccc(C2=NN(C(=O)c3cc(-c4ccc(C)cc4)nc4ccccc34)C(c3cc(-c4ccccc4)nn3-c3ccccc3)C2)cc1 (stereo unspecified)	72.7%	90.6%	102%	96.7%	88.4%	81.4%	102%	90.8%
Cc1cc2c(-c3nc4ccccc4n3C)c(O)c(O)cc2c(O)c1-c1c(C)cc2c(-c3nc4ccccc4n3C)c(O)c(O)cc2c1O	19.3%	20%	34.2%	54.3%	19.6%	7.37% (active)	66.5%	24.7%
COC(=O)/C=C1/CCCCC1(C)C(=O)OC (stereo unspecified)	110%	89.8%	103%	106%	106%	95.7%	119%	107%
CC(O)C(N)=O (stereo unspecified)	94.7%	102%	103%	105%	94.6%	94.2%	100%	103%
CNCCCNCCCCNCCCN1C(=O)c2ccc3c4c(ccc(c24)C1=O)C(=O)N(CCCNCc1ccccc1OC)C3=O	8.96% (active)	57.8%	1.07% (active)	19.8%	7.86% (active)	11.1%	31.5%	12%
COC(=O)CC(=O)C(=O)OC	99.9%	101%	120%	104%	97.6%	93.4%	104%	106%
Nc1nc2c(c3cnccc13)C(c1cccc(Cl)c1)Cc1cnccc1-2 (stereo unspecified)	47.9%	-12% (active)	-22.9% (active)	24.2%	11.1%	6.83% (active)	41.7%	13.7%
O=C(NCCO)C(F)(F)F	95.8%	106%	108%	105%	95.6%	108%	97%	107%
C[C@H]1C[C@@H](n2cnc3c(N)nccc32)[C@H](O)[C@@H]1O	102%	93.7%	113%	87.2%	90.1%	86.8%	101%	80.8%
COc1ccc(OC)c(Cn2cc3c(c2-c2ccccc2)CCc2cnoc2-3)c1	32.2%	65.3%	-17.6% (active)	37.4%	44.4%	43.2%	85.5%	33.3%
CCCCCCCCCCCCOC(=O)/C=C\C(=O)NC(N)=O	80.3%	67.7%	84.7%	91.2%	64.3%	68.2%	110%	95.4%
CCCCCCCCC/C(=N\NC(=O)c1ccncc1)c1ccc(O)c(O)c1O	33.7%	38.8%	53%	43.1%	21.4%	26.7%	33.3%	22.4%
Oc1ccccc1/C=N/N=C/c1c(O)ccc2ccccc12	63.4%	77.8%	108%	95%	52.7%	83%	91.2%	76.4%
COc1ccc(C(=O)N2N=C(c3ccc(Br)cc3)CC2c2cn(-c3ccccc3)nc2-c2ccccc2)cc1 (stereo unspecified)	61.1%	87.7%	48.6%	29.6%	33.8%	-23.3% (active)	55.9%	55.6%
COc1cc(N)c2nccc(C)c2c1OC	108%	83.3%	110%	94.1%	113%	102%	149%	101%
CCOC(=O)C1=C(c2ccccc2)NC(=O)NC1CN1C(=O)c2ccccc2C1=O (stereo unspecified)	99%	129%	114%	107%	98.3%	99.6%	62.9%	113%
CCCCCCCCCCCCCCCC[n+]1cccc(C#N)c1	49.2%	90.3%	73.3%	35.6%	38.5%	24%	65.2%	44.4%
Cc1ccc(NC(=O)CCl)cc1Cl	90.2%	76.7%	90.9%	95.5%	87.5%	106%	115%	111%
CCCCCCC(=O)C(C)C	110%	102%	103%	106%	102%	101%	105%	103%
O=C1N/C(=N\c2nnc(-c3ccc(O)cc3)s2)S/C1=C\c1ccccc1O	97.9%	97%	94.4%	96.1%	88.4%	91.7%	106%	96.7%
CCCCCCC(C)N(CC(C)(C)O)C(=O)c1ccc([N+](=O)[O-])cc1 (stereo unspecified)	88.2%	99%	104%	95.8%	97.6%	91.3%	115%	103%
